# Source: PubChem BioAssay (NCATS)
# Where “and” joins values, the source holds several entries; their conditions need not be identical. Equal entries are not always repeated. Results filed as inconclusive are left out. Where a call stands in place of a potency, no number is given. A structure can be active in one record and inactive in another. Calls of active or inactive are those of the source. Unless noted, calls come from the whole dose curve; as a rule, active = well fitted curve in the direction sought with a large enough effect; inconclusive = small, poorly fitted or top-dose-only effect, or another doubt; inactive = no such curve, though single readings can be large; an effect the other way counts as inactive or inconclusive.
# Tests used:
# [1] = Confirmation and Secondary Assay for Modulators of Hemoglobin Beta Chain Splicing at IVS2 654 locus (AID 910);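 note: per-well total GFP intensity by laser scanning cytometry after 2-day treatment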;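 note: potency is the fitted concentration of half-maximal effect; potency of activators that raise GFP signal by restoring correct splicing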
# How it was run: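 HeLa cells stably carrying EGFP interrupted by mutant beta-globin IVS2-654 intron (CMV-driven) were treated with compound for 2 days at 37C; corrected splicing was scored as total peak GFP intensity per well (488 nm excitation, 500-520 nm emission).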
# [2] = qHTS Assay for Identification of Small Molecule Agonists for Thrombopoietin (TPO) Signaling Pathway (AID 917)
# How it was run: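 Murine Ba/F3 cells stably expressing human TPO receptor and a Glycoprotein IIb promoter–luciferase reporter were IL-3-starved overnight, then treated with compounds plus TPO (26 pM final, its EC50) for 24 hrs at 37 C; luminescence was read.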
# [3] = Confirmation and Secondary Assay for Modulators of Hemoglobin Beta Chain Splicing at IVS2 705 locus (AID 930);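 note: HeLa cells stably expressing the EGFP-705 splicing reporter; GFP fluorescence per well restored by corrected splicing of the IVS2-705 intron in EGFP; series mostly up to about 46 µM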
# How it was run: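 Secondary splice-site specificity test uses HeLa expressing CMV-driven EGFP interrupted by IVS2-705; cells were treated 2 days at 37C with 500 nM antisense PNA as positive control.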
# [4] = molecular target: Cytochrome P450 2C19 (Homo sapiens) (UniProt P33261); assay: qHTS Assay for Inhibitors and Substrates of Cytochrome P450 2C19 (AID 899); note: nearly all actives have a fitted effect of over 60% in size; note: potency is the fitted concentration of half-maximal effect
# How it was run: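 NADPH-dependent conversion of Luciferin-H EGE (10uM, at KM) by 5nM enzyme in 50mM KPO4, 60 min at 37C following 10 min compound preincubation. Stopped with luciferin detection buffer; luminescence read after 20 min.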
# [5] = molecular target: Muscarinic acetylcholine receptor M1 (Rattus norvegicus) (UniProt P08482); assay: qHTS Assay for Antagonists of Acetylcholine Muscarinic M1 Receptor: Kinetic Measurement of Intracellular Calcium Response (AID 943); note: nearly all actives have a fitted effect of over 75% in size; note: potency is the fitted concentration of half-maximal effect
# How it was run: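 Rat M1-CHO cells, 2000/well, overnight → Fluo-4 no-wash dye with probenecid, 1 h 37C → compound 10 min, room temp → basal read 6 s → carbachol EC80 (100 nM) → 4 min kinetic read; peak/basal.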
# [6] = molecular target: Muscarinic acetylcholine receptor M1 (Rattus norvegicus) (UniProt P08482); assay: qHTS Assay for Antagonists of Acetylcholine Muscarinic M1 Receptor: Measurement of IP-One Response (AID 944); note: nearly all actives have a fitted effect of over 75% in size
# How it was run: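 M1-CHO (rat), 2000 cells/well, overnight recovery; cpd 10 min; carbachol EC80 (200 nM), 30 min, HEPES buffer + 50 mM LiCl pH 7.4; IP-One HTRF, Ex 337, Em 620/665 nm.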
# [7] = qHTS Assay for Identification of Small Molecule Agonists for Hypoxia Response Element Signaling Pathway (AID 914; active = well fitted activation curve with a large enough effect in the signal ratio, with a control signal flat, not every such curve was filed as active; the % refers to the signal ratio; note: potency is the fitted concentration of half-maximal effect); settings: ME-180 (cervical carcinoma) HRE-bla reporter, beta-lactamase ratio, CoCl2, 17 h; activation: stronger effect = higher value
# How it was run: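 qHTS titration; ME-180 HRE-bla cells; EC50 CoCl2 co-treatment, 17 h at 37 degrees Celsius; CCF4 dye, ex 405nm, em 460nm and 530nm; %Activity from ratio; AC50.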
# [8] = qHTS Assay for Identification of Small Molecule Antagonists for Thrombopoietin (TPO) Signaling Pathway (AID 918); settings: TPO-dependent cell signaling reporter, antagonist mode; note: potency is the fitted concentration of half-maximal effect; nearly all actives have a fitted effect of over 60% in size
# How it was run: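 Ba/F3 (murine, hTPO-R, GPIIb-luc reporter); overnight IL-3 withdrawal; cpd + TPO 26 pM final (EC50); 24 h 37 C/5% CO2; Steadylite luminescence after 10 min RT.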
# Sequence of Muscarinic acetylcholine receptor M1 (Rattus norvegicus) (P08482 whole entry, looked up): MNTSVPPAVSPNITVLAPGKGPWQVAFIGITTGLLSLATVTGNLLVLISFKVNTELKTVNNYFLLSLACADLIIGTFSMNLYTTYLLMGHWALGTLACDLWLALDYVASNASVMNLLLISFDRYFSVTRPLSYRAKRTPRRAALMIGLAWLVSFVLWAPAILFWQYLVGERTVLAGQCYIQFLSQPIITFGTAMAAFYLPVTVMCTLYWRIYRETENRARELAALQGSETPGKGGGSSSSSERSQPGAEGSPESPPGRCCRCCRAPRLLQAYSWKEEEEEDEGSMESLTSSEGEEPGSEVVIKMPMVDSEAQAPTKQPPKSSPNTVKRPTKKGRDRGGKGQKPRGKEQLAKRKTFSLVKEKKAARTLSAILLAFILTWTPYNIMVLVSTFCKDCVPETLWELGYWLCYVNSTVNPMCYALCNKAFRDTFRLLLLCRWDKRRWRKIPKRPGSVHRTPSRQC
# Sequence of Cytochrome P450 2C19 (Homo sapiens) (P33261 whole entry, looked up): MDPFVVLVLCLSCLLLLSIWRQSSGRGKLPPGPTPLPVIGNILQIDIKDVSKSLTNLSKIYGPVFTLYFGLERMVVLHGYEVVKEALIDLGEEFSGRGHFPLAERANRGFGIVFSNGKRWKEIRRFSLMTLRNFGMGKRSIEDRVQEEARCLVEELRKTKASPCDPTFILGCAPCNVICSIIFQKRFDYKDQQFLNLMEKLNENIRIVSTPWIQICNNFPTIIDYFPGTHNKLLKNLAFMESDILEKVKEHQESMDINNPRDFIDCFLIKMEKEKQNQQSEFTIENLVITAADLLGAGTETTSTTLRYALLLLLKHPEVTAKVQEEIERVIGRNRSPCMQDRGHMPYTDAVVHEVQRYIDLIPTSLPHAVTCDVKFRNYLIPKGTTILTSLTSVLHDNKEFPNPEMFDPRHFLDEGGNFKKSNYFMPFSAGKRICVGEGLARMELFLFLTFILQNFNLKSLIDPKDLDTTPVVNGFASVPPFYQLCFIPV
compound,measurement,setting,value
CC(C)NC[C@H](O)COc1ccc(CC(N)=O)cc1,Potency,[1],inactive
same,Potency,[2],inactive
same,outcome,[3],inactive
O=C(O)c1ccccc1Nc1cccc(OCc2ccc3ccccc3n2)c1,Potency,[4],inactive and 5.01 µM (active)
same,Potency,[5],inactive
C[C@H](NC(=O)/C(C#N)=C/c1ccc(O)c(O)c1)c1ccccc1,Potency,[4],inactive
same,Potency,[5],inactive
CCn1c(=O)[nH]c2cc(Cl)c(Cl)cc21,Potency,[4],inactive
same,Potency,[2],inactive
same,Potency,[5],inactive
same,Potency,[6],inactive
Cn1cc(C(=O)OCC2CCN(CCNS(C)(=O)=O)CC2)c2ccccc21,Potency,[4],inactive
same,activation,[7],26.2% (inactive)
same,Potency,[2],inactive
O=C(N[C@@H](Cc1ccccc1)C(=O)CCl)OCc1ccccc1,Potency,[4],5.01 µM (active)
same,Potency,[8],2.51 µM (active)
same,Potency,[5],inactive
same,Potency,[6],inactive
O=C(O)c1ccccc1Nc1ccccc1,Potency,[1],inactive
same,Potency,[2],inactive
same,outcome,[3],inactive
same,Potency,[5],inactive
same,Potency,[6],inactive
NCCCCN=C(N)N,Potency,[1],inactive
same,Potency,[2],inactive
same,outcome,[3],inactive
same,Potency,[5],inactive
CNC(=O)c1cc2c(cn1)[nH]c1ccccc12,Potency,[4],inactive
same,Potency,[5],inactive
same,Potency,[6],inactive
c1ccc(C2CN3CCSC3=N2)cc1 (centres undefined),Potency,[1],inactive
same,outcome,[3],inactive
COc1ccc(C(=O)NCc2cccnc2)cc1C(=O)NCc1cccnc1,Potency,[2],inactive
same,Potency,[5],inactive
CC(C)(CO)Cc1cc(C(C)(C)C)c(O)c(C(C)(C)C)c1,Potency,[7],12.6 µM (active)
same,Potency,[2],inactive
same,Potency,[5],inactive
NC(=O)CC[C@H](N)C(=O)O,Potency,[1],inactive
same,outcome,[3],inactive
CC(N)=O,Potency,[2],inactive
same,Potency,[5],inactive
CCCn1c(=O)c2c(ncn2C)n(CCC)c1=O,activation,[7],3.52% (inactive)
same,Potency,[2],inactive
same,Potency,[5],inactive
O=c1[nH]c2ccccc2c2ccccc12,Potency,[2],inactive
CCCCCCC/C=C\CCCCCCCCC(=O)O,activation,[7],-14% (inactive)
same,Potency,[2],inactive
same,Potency,[5],inactive
same,Potency,[6],inactive
O=C(OCCN1CCOCC1)C1(c2ccccc2)CCCCC1,Potency,[2],inactive
same,Potency,[5],2 µM (active)
C=C(C)C1CC=C(C(=O)O)CC1 (centres undefined),Potency,[1],inactive
same,outcome,[3],inactive
CN(C)CCC(c1ccc(Br)cc1)c1ccccn1 (centres undefined),Potency,[1],inactive
same,outcome,[3],inactive
O=c1onc2n1-c1cc(Br)ccc1OC2,Potency,[2],inactive
same,Potency,[5],inactive
same,Potency,[6],inactive
NC(=O)CNCCC(c1ccccc1)c1ccccc1,Potency,[2],inactive
same,Potency,[5],inactive
OC[C@H]1O[C@@H](n2cnc3cncnc32)[C@H](O)[C@@H]1O,Potency,[1],1.26 µM (active)
same,outcome,[3],inactive
c1ccc(CN2CCC3(CCCc4ccccc43)CC2)cc1,Potency,[2],inactive
N[C@@H](CS(=O)O)C(=O)O,Potency,[2],inactive
same,Potency,[5],inactive
Nc1ccc2c3c(cccc13)C(=O)NC2=O,Potency,[2],inactive
Nc1ccc(N2C(=O)c3ccccc3C2=O)c(Cl)c1,activation,[7],-21.1% (inactive)
same,Potency,[2],inactive
same,Potency,[6],inactive
O=c1ccc2c(OCCCCc3ccccc3)c3ccoc3cc2o1,Potency,[2],inactive
NC(N)=[N+]1CCc2ccccc2C1,Potency,[2],inactive
same,Potency,[5],inactive
NC1CONC1=O (centres undefined),Potency,[1],inactive
same,outcome,[3],inactive
